Reference: PubChem BioAssay
For part of these data: Potency and affinity values are given separately. Calls of active or inactive are those of the source.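 The calls were made as follows, unless noted: active = primary screen hit whose fluorescence ratio, in both repeats, exceeds the weak agonist control mean by 3 SD; inactive = the rest.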

Assays:
[1] = test system: TRPC4 beta (transient receptor potential cation channel C4), mouse; assay: TRPC4 cation channel opening, retest – cell-based, Fluo4 calcium, HEK293 TRPC4beta/mu-opioid, duplicates, 10 µM, confirmation (AID 2426;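 active = fluorescence ratio normalized to control raised more than 50% in primary screen plus both repeat runs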;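 as to activation: percent rise of integrated ratio over buffer wells lacking compound which define 0%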); conditions: Fluo4 calcium fluorescence, at 10 µM; hits give high values
[2] = test system: transient receptor potential cation channel C4 beta (TRPC4), mouse; assay: TRPC4 cation channel opening, second retest – cell-based, second round, Fluo4, HEK293 TRPC4beta/mu-opioid, 1 µM, confirmation (AID 2461;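 active = primary screen active and over 50% activation in each of two duplicate runs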); conditions: Fluo4 calcium fluorescence, at 1 µM; hits give high values
[3] = test system: TRPC4 (transient receptor potential cation channel C4 beta), mouse; assay: potentiation of DAMGO EC20 TRPC4 response – cell-based, second round, Fluo-4, HEK293 TRPC4beta/mu-opioid, 1 µM, confirmation (AID 2554); conditions: DAMGO EC20, Fluo-4 calcium flux, at 1 µM; hits give high values
[4] = test system: TRPC4 beta (transient receptor potential cation channel C4), mouse; assay: potentiation of DAMGO EC20 TRPC4 response – cell-based, Fluo-4, HEK293 TRPC4beta/mu-opioid, confirmation (AID 2555;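 active = primary screen hit whose calcium fluorescence ratio, in both repeats, exceeds the weak agonist control mean by 3 SD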); conditions: DAMGO EC20, Fluo-4 calcium flux, at 10 µM; hits give high values
[5] = target: Short transient receptor potential channel 4 (Mus musculus) (UniProt Q9QUQ5); assay: blockers of DAMGO-evoked TRPC4 calcium flux – cell-based, Fluo4, HEK293 TRPC4beta/mu-opioid, confirmation (AID 2636;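 active = calcium signal cut by more than 3 SD below the full-agonist control yet still positive, in both repeats and the earlier primary screen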); conditions: at 10 µM; hits give high values
[6] = target: Short transient receptor potential channel 4 (Mus musculus) (UniProt Q9QUQ5); assay: blockers of DAMGO-evoked TRPC4 calcium flux – cell-based, second round, Fluo4, HEK293 TRPC4beta/mu-opioid, 1 µM, confirmation (AID 2637;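 active = calcium signal ratio cut to more than 3 SD under the fully stimulated control mean yet still positive, in both repeats and the primary screen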); conditions: at 1 µM; hits give high values
[7] = target: Short transient receptor potential channel 4 (Mus musculus) (UniProt Q9QUQ5); assay: potentiation of DAMGO-evoked TRPC4 calcium signal – cell-based, HEK293 TRPC4/mu-opioid, Fluo-4 calcium, EC20 DAMGO, dose response (AID 434941;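 active = earlier screen potentiator hit that boosts the TRPC4 ion channel at some dose, with a dose response; inactive = no potentiation, no dose response, or not a prior hit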;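 also: calcium entry triggered by an EC20 dose of DAMGO at the co-expressed mu-opioid receptor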)
[8] = target: Short transient receptor potential channel 4 (Mus musculus) (UniProt Q9QUQ5); assay: block of DAMGO-driven TRPC4 calcium entry – cell-based, HEK293 TRPC4/mu-opioid, Fluo-4 calcium, dose response (AID 434942;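 active = primary screen inhibitor hit that blocks the TRPC4 channel at some tested dose, yielding a dose curve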)
[9] = target: Short transient receptor potential channel 6 (Mus musculus) (UniProt Q61143); assay: TRPC6 blockade by TRPC4 inhibitor hits – cell-based, HEK293, membrane potential dye, duplicate, selectivity assay for TRPC4 inhibitor project, confirmation (AID 434948;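 active = active in primary screen and both duplicates, each dropping signal beyond three positive-control SD with fluorescence still positive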); conditions: HEK293 TRPC6, membrane potential dye fluorescence, at 10 µM, stimulated with maximal-effect acetylcholine; hits give high values
[10] = target: Short transient receptor potential channel 6 (Mus musculus) (UniProt Q61143); assay: TRPC6 opening by TRPC4 activator hits – cell-based, HEK293, membrane potential dye, duplicate, selectivity assay for TRPC4 activator project, confirmation (AID 434950;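 active = membrane potential signal rise above negative control mean plus 3 SD in both duplicates, also active in the earlier TRPC4 screen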;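 as to activation: 0% = buffer only wells and 100% = acetylcholine maximal-effect wells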); conditions: HEK293 TRPC6, membrane potential fluorescence, at 10 µM; activation: hits give high values; outcome: activation
[11] = target: Short transient receptor potential channel 6 (Mus musculus) (UniProt Q61143); assay: positive modulators of mouse TRPC6 channel – HEK293 cells, membrane potential dye, duplicate, selectivity assay for TRPC4 potentiator project, confirmation (AID 434952;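 active = compound raising the membrane signal above positive-control mean plus 3 SD in both repeats, and a primary screen hit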); conditions: HEK293 TRPC6, membrane potential dye fluorescence, at 10 µM, maximal acetylcholine added after compound; hits give high values
[12] = target: Short transient receptor potential channel 4 (Mus musculus) (UniProt Q9QUQ5); assay: calcium flux activators in TRPC4/5HT1a cells, counter-screen for TRPC4 activator project, cell-based, second counter screen, HEK293 TRPC4/5HT1a, Fluo-4 (AID 434977;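 active = calcium signal rise above buffer-control mean plus 5 SD in both duplicates, and also a hit in the primary screen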;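 as to activation: plate controls were assay buffer for no effect and maximal serotonin response for full effect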); conditions: Fluo-4 calcium flux, at 10 µM; hits give high values
[13] = serotonin-gated TRPC4 signal block – cell-based, second counter screen, HEK293 TRPC4/5HT1a, Fluo-4, counter-screen for TRPC4 inhibitor project, confirmation (AID 434978;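 active = primary screen active whose calcium signal fell more than 3 SD beyond the full-serotonin control mean in both duplicate plates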;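 as to outcome: serotonin given first at submaximal then at maximal dose after compound preincubation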); conditions: Fluo-4 calcium flux, at 10 µM, serotonin added to trigger calcium flux; hits give high values
[14] = test system: TRPC4 (mouse), co-expressed with 5HT1a in HEK293; assay: enhancement of serotonin-evoked TRPC4 response – cell-based, second counter screen, HEK293 TRPC4/5HT1a, Fluo-4, counter-screen for TRPC4 potentiator project, confirmation (AID 434979;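 active = signal rise over 3 SD above mean of control wells given weak agonist, in both repeats and first screen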); conditions: Fluo-4 calcium flux, at 10 µM, serotonin added at its EC20 dose; hits give high values
[15] = nonspecific calcium rise without TRPC4 – cell-based, HEK293 mu-opioid receptor line, counter-screen for TRPC4 activator project, confirmation (AID 449723;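 active = hit in primary screen, with calcium signal over 5 SD above buffer well mean in both duplicates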;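 also: counter screen cells carry the mu-opioid receptor alone and lack TRPC4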); conditions: HEK293 mu-opioid cells, Fluo-4 calcium fluorescence, at 10 µM; hits give high values
[16] = nonspecific potentiation of DAMGO calcium response – cell-based, HEK293 mu-opioid receptor line, counter-screen for TRPC4 allosteric potentiator project, confirmation (AID 449724;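 active = calcium signal rise more than 3 SD above the low-dose agonist control mean, in both duplicate plates and the primary screen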); conditions: HEK293 mu-opioid receptor cells, Fluo-4 calcium flux, at 10 µM, compound added before EC20 DAMGO stimulus; hits give high values
[17] = nonspecific flux increase, KCNQ1-free cells – parental CHO cells, counter-screen for KCNQ1 potentiator project (AID 493006;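 active = duplicate-averaged activation above buffer control mean plus 5 SD of those controls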;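 as to activation: fluorescence ratio of max minus min over baseline after K+ and Tl+ depolarization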); conditions: parental CHO-K1 cells, FluxOR thallium flux, at 10 µM; hits give high values
[18] = target: Potassium voltage-gated channel subfamily KQT member 1 (Homo sapiens) (UniProt P51787); assay: enhancement of KCNQ1 channel thallium flux – FluxOR thallium flux, CHO cells, duplicates, confirmation (AID 493007;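 active = potentiation averaged over duplicate wells exceeding buffer-only control mean by more than 3 SD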;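 also: 0% = buffer-only wells and 100% = R-L3 activator control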); conditions: KCNQ1 cell line, FluxOR thallium flux fluorescence, at 10 µM; hits give high values, % of reference activator effect, buffer zero
[19] = target: Potassium voltage-gated channel subfamily KQT member 1 (Homo sapiens) (UniProt P51787); assay: KCNQ1 activators by electrophysiology – IonWorks patch clamp, KCNQ1-CHO cells, orthogonal assay for KCNQ1 potentiator project, confirmation (AID 493184;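 active = current rise at least 3 SD above the untreated control mean in each of two repeat wells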); conditions: automated patch clamp current, at 10 µM; hits give high values
[20] = target: Potassium voltage-gated channel subfamily KQT member 2 (Rattus norvegicus) (UniProt O88943); assay: KCNQ2 thallium flux enhancement – KCNQ2-CHO-K1 cells, selectivity assay for KCNQ1 potentiator project (AID 493009;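 active = mean duplicate potentiation above the buffer control mean plus 5 SD of buffer wells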;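 also: assay conditions were tuned for KCNQ1 rather than KCNQ2 modulators; signal is max minus min fluorescence divided by baseline after thallium stimulus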); conditions: FluxOR thallium flux fluorescence, at 10 µM; hits give high values, scaled: buffer 0, activator control 100
Chain of Potassium voltage-gated channel subfamily KQT member 2 (Rattus norvegicus) (O88943 whole entry, looked up): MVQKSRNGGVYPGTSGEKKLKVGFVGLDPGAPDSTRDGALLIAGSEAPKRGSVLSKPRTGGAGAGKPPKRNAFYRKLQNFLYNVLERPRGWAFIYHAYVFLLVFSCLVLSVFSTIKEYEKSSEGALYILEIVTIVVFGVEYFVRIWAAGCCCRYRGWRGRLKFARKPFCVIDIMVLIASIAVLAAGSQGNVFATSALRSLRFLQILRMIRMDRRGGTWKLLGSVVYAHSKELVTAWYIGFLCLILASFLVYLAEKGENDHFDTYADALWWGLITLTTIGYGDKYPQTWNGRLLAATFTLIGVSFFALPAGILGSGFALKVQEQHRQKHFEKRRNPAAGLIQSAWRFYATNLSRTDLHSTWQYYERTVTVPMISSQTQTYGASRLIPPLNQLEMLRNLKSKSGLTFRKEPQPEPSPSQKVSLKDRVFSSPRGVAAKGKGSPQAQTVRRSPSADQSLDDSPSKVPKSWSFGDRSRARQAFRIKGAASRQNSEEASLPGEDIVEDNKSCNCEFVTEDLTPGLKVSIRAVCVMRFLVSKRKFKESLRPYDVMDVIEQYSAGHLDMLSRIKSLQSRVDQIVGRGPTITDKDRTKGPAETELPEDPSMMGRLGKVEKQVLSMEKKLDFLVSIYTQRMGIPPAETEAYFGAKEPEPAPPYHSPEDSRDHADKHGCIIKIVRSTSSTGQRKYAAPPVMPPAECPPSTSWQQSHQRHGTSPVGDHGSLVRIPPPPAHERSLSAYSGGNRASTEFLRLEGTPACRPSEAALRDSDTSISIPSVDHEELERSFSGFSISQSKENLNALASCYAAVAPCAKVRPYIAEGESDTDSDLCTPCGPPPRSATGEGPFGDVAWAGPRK

Chain of Potassium voltage-gated channel subfamily KQT member 1 (Homo sapiens) (P51787 whole entry, looked up): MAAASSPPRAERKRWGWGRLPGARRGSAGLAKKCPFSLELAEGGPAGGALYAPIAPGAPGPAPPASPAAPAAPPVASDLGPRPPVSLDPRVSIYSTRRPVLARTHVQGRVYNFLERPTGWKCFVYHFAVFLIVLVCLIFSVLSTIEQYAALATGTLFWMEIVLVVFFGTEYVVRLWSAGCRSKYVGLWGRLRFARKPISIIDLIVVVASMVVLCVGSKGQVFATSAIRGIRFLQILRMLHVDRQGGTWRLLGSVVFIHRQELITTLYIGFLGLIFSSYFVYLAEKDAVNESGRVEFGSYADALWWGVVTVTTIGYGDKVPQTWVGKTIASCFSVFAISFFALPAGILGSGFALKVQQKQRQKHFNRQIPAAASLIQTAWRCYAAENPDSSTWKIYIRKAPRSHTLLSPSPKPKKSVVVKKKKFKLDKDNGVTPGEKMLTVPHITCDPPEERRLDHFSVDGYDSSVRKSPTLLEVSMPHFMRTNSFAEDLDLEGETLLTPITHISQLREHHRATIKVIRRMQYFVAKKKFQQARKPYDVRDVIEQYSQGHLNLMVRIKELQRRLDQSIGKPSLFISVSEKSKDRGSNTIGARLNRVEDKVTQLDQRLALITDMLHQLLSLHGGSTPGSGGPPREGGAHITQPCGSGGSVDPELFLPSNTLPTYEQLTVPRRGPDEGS
Chain of Short transient receptor potential channel 4 (Mus musculus) (Q9QUQ5 whole entry, looked up): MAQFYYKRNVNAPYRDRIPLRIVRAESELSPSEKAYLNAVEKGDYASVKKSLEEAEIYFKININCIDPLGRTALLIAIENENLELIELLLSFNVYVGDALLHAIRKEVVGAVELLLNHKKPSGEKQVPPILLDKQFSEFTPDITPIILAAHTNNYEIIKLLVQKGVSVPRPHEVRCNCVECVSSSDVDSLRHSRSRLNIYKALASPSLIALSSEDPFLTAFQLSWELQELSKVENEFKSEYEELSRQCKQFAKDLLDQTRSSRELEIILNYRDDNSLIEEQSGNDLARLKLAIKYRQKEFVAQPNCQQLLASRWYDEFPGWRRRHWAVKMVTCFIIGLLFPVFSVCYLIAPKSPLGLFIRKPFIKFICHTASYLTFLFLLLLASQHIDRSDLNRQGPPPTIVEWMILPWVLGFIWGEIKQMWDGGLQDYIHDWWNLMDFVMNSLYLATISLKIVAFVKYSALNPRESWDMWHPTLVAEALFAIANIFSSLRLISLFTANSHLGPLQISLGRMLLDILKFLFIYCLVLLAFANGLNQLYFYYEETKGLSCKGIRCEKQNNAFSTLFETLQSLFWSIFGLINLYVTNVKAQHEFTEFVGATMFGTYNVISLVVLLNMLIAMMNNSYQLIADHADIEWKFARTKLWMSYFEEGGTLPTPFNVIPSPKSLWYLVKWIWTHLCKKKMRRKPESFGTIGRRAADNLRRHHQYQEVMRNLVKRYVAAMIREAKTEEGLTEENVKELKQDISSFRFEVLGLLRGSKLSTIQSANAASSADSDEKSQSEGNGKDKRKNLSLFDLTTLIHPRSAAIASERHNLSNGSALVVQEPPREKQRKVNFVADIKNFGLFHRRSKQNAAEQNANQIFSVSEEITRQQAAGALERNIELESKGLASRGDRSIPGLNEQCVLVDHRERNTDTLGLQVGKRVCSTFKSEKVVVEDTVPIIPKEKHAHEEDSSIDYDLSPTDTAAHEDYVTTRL
Chain of Short transient receptor potential channel 6 (Mus musculus) (Q61143 whole entry, looked up): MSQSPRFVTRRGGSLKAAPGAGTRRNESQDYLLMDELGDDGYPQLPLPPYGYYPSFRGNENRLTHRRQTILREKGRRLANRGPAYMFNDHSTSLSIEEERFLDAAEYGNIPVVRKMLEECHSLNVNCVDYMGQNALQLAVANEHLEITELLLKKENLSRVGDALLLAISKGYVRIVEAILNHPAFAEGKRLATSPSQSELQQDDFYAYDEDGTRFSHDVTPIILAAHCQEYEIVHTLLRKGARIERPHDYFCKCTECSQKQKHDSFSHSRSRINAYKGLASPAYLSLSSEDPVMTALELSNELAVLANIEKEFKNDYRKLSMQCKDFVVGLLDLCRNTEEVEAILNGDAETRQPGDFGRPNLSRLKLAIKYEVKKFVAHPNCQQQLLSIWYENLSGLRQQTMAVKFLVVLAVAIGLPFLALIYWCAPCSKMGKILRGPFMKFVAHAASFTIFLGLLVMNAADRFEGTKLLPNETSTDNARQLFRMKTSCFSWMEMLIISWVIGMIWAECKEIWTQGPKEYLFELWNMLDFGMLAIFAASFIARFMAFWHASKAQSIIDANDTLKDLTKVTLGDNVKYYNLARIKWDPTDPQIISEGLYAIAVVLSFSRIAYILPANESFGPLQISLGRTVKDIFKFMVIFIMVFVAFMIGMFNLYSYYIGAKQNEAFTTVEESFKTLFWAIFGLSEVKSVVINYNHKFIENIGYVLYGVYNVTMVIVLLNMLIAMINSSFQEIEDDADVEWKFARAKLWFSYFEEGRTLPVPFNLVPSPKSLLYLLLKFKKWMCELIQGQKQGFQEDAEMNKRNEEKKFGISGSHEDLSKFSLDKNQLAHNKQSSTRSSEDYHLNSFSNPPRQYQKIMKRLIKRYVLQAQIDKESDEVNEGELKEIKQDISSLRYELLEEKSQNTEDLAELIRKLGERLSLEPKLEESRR

COC(=O)C1=NN(C(=O)c2ccc(C)cc2)C(O)(c2ccc(Cl)cc2)C1 (centres undefined)
inactive: outcome [2] | outcome [3] | outcome [4] | outcome [5] | outcome [6] | outcome [7] | outcome [8] | outcome [9] | outcome [11] | outcome [13] | outcome [14] | outcome [16] | outcome [19]
active: activation [1] 160% | activation [10] 315% | activation [12] 96.9% | activation [15] 67.6% | activation [17] 602% | potentiation [18] 280%

CCOC(=O)C1(CCc2ccccc2)CCN(Cc2ccc(O)cc2)CC1
inactive: outcome [1] | outcome [2] | outcome [3] | outcome [4] | outcome [6] | outcome [7] | outcome [9] | outcome [11] | outcome [12] | outcome [13] | outcome [14] | outcome [15] | outcome [16]
active: inhibition [5] 88% | activation [10] 69%

CC(Oc1ccc(Cl)cc1)C(=O)NNC(=S)NC(=O)c1ccco1 (centres undefined)
active: activation [1] 192% | activation [12] 104% | activation [15] 29.1% | potentiation [18] 50% | potentiation [20] 170%
inactive: outcome [2] | outcome [3] | outcome [4] | outcome [5] | outcome [6] | outcome [7] | outcome [8] | outcome [9] | outcome [10] | outcome [11] | outcome [13] | outcome [14] | outcome [16] | outcome [17] | outcome [19]

CN(C)/C=C1\C(=O)N(c2ccc([N+](=O)[O-])cc2)N=C1c1ccccc1
inactive: outcome [2] | outcome [3] | outcome [4] | outcome [6] | outcome [7] | outcome [9] | outcome [10] | outcome [11] | outcome [14] | outcome [15] | outcome [16]
active: activation [1] 76% | inhibition [5] 85% | activation [12] 68.6% | inhibition [13] -1.74%

CC1CC(C)(C)N(C(=O)CN2C(=O)c3ccccc3C2=O)c2ccccc21 (centres undefined)
inactive: outcome [2] | outcome [3] | outcome [4] | outcome [6] | outcome [7] | outcome [9] | outcome [11] | outcome [13] | outcome [14] | outcome [16]
active: activation [1] 149% | inhibition [5] 73% | activation [10] 51.5% | activation [12] 23.1% | activation [15] 62.6%
